In PubChem BioAssay AID818 (SRMLSC, 2007):
In all, about 140,000 compounds went through this assay and about 2,100 (1.5%) were called active.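 The calls were made as follows: active = viability at or under a set limit, the compound median less 4 SD (cut at about 6% in these data); inactive = the rest.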 The entries come from a sample that favours actives as a whole.

Assay: primary screen for growth suppressors in beta-catenin knockout HCT116 cells (colon tumor, human) (AID 818);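 also: 0% = Hyamine 1622 control at 20 µM and 100% = untreated cell control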
Details: CellTiter-Glo, 60 h, at 10 µM, hits give low values
For `CCCOC(=O)c1c(NC(=O)c2cnn3c2NC(c2ccccc2)CC3C(F)(F)F)sc2c1CCCC2` (configuration not stated), the viability was 61% (inactive).
In the case of `N=C(N)SCc1cccc2ccccc12`, the viability was 79.3% (inactive).
With `COc1ccc(C(CCN(Cc2ccc(OC)c(OC)c2)C(=O)CCl)c2ccccc2)cc1` (configuration not stated) the viability was 1.9% (active).
In the case of `CCN(C(=O)COc1cccnc1[N+](=O)[O-])C1CCS(=O)(=O)C1` (configuration not stated), the viability was 85.6% (inactive).
In the case of `Cc1nc2ccccc2cc1O`, the viability was 92.2% (inactive).
In the case of `O=C(Nc1cccc2ccccc12)c1onc2c1CCCC2`, the viability was 1.26% (active).
In the case of `CCCCCC(=O)Nc1ccc(C(=O)N/N=C/c2ccc([N+](=O)[O-])cc2)cc1`, the viability was 4.26% (active).
For `CC(C)CCNC(=O)c1cccnc1Sc1ccccc1`, the viability was 96.4% (inactive).
In the case of `CN(C)S(=O)(=O)c1ccc(N2CCCC2=O)c([N+](=O)[O-])c1`, the viability was 83% (inactive).
For `CCOc1ccc(C(=O)Nc2cccc(SC)c2)cc1`, the viability was 86.8% (inactive).
For `C/C(=N\NC(=O)Cc1ccc(Cl)cc1)c1ccccn1`, the viability was 4.96% (active).
With `Cc1ccc(C(=O)Oc2coc(CSc3nnc(NC(=O)c4cccs4)s3)cc2=O)cc1C` the viability was 96.1% (inactive).
In the case of `COc1ccccc1N1CCN(C(=O)CN(Cc2ccc(Cl)cc2)S(C)(=O)=O)CC1`, the viability was 68.4% (inactive).
With `Cc1cccc(NC(=O)NC(=S)NC(=O)c2ccccc2)c1` the viability was 102% (inactive).
For `Cc1cc(C)c2c(n1)sc1c(=O)n(-c3ccccc3)c(=O)[nH]c12`, the viability was 95.9% (inactive).
In the case of `Cc1cc(Br)ccc1NC(=O)C1CCCO1` (configuration not stated), the viability was 96.2% (inactive).
In the case of `O=C(c1cccc(C(=O)N2CCN(c3ccc(F)cc3)CC2)c1)N1CCN(c2ccc(F)cc2)CC1`, the viability was 47.4% (inactive).
With `CCOC(=O)c1ccccc1N1C(=O)C2Sc3[nH]c(=O)sc3C(/C=C/c3ccccc3)C2C1=O` (configuration not stated) the viability was 91.4% (inactive).
In the case of `COc1ccc(C(=O)OCC(=O)NC(=O)CCSc2ccccc2)cc1`, the viability was 97.4% (inactive).
For `COc1ccccc1-n1nnnc1S(=O)(=O)Cc1ccc(Cl)cc1`, the viability was 2.91% (active).
For `COc1ccc(OC)c(-c2c(=O)n(OCc3ccccc3Br)c3ccccc3[n+]2[O-])c1`, the viability was 74.9% (inactive).
With `Cc1ccc(SCCC(=O)NC(C(C)C)C(C)C)cc1` the viability was 89.2% (inactive).
With `COC(=O)C1NN=C(C(=O)c2ccc(Br)cc2)C1c1cccc(Br)c1` (configuration not stated) the viability was 96.8% (inactive).
In the case of `Cc1cc(C)nc(NC(=O)c2cccc([N+](=O)[O-])c2)c1`, the viability was 97.8% (inactive).
With `COc1ccccc1/C=N\Nc1cc(C)nc(-n2nc(C)cc2C)n1` the viability was 3.9% (active).
For `Cc1nc(-c2ccc(NC(=O)c3cccs3)cc2)cs1`, the viability was 67% (inactive).
In the case of `Cc1cc(C)c2c3c(sc2n1)C(c1ccccc1)C(C#N)=C(N)O3` (configuration not stated), the viability was 21.1% (inactive).
